Experiment in all cases: log2 ratio of Biotin-Ahx-Ub-VS probe labelling (fragment/DMSO); higher = less target engagement (more negative = stronger competition), active = hit call of the paper (q ≤ 0.05, log2 ratio ≤ -1)
What all share (conditions): compound concentration: 200 uM; treatment time: 3 h

For test [1], the target named is T1, ALG13 (UniProt Q9NP73).
T1 sequence (whole entry): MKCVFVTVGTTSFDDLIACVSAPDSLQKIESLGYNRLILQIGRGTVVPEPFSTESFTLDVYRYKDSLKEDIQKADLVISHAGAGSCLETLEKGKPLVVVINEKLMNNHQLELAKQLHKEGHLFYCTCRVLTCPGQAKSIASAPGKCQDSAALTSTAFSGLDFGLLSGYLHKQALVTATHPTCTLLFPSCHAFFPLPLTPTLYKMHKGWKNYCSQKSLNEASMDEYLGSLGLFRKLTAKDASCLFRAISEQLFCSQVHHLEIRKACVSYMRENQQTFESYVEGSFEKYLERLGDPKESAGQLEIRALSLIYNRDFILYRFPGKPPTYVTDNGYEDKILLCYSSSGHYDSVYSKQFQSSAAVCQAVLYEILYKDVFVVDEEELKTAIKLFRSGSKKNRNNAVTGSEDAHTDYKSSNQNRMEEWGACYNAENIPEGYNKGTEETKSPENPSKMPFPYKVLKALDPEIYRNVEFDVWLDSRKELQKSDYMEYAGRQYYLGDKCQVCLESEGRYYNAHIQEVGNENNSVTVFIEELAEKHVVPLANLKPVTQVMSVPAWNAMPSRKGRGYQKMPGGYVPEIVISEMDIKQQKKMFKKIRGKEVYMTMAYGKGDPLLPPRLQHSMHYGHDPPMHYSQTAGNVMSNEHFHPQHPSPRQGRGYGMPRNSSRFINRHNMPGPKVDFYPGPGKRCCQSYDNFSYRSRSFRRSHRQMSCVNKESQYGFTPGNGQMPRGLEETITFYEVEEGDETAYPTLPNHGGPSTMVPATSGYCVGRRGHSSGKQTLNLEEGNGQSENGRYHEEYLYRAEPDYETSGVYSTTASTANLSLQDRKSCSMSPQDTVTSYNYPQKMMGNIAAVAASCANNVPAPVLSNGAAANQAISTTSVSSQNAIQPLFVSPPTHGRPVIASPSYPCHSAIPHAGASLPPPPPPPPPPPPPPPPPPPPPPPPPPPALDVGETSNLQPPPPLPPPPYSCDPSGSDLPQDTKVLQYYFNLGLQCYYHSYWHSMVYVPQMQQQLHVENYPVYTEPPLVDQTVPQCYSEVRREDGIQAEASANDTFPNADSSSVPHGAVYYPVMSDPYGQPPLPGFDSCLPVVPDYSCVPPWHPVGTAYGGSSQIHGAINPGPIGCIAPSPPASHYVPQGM
The method in brief:
(§1)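 Average log2 ratios of fragment over vehicle were obtained by unpaired t-test from global-median-normalised Spectronaut label-free quantities. Proteins with ≥2 unique peptides were included. HEK293T lysate (495 µg per sample) was treated in triplicate with fragment at 200 µM or vehicle for 3 h, then with Biotin-Ahx-Ub-VS at 0.5 µM final for 1 h, and labelled DUBs were NeutrAvidin-enriched and run by diaPASEF LC-MS/MS.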

Test [2] concerns the target ATXN3 (UniProt P54252). The method in brief: as §1
The target in test [3] is T2, BAP1 (UniProt Q92560).
T2 sequence (whole entry): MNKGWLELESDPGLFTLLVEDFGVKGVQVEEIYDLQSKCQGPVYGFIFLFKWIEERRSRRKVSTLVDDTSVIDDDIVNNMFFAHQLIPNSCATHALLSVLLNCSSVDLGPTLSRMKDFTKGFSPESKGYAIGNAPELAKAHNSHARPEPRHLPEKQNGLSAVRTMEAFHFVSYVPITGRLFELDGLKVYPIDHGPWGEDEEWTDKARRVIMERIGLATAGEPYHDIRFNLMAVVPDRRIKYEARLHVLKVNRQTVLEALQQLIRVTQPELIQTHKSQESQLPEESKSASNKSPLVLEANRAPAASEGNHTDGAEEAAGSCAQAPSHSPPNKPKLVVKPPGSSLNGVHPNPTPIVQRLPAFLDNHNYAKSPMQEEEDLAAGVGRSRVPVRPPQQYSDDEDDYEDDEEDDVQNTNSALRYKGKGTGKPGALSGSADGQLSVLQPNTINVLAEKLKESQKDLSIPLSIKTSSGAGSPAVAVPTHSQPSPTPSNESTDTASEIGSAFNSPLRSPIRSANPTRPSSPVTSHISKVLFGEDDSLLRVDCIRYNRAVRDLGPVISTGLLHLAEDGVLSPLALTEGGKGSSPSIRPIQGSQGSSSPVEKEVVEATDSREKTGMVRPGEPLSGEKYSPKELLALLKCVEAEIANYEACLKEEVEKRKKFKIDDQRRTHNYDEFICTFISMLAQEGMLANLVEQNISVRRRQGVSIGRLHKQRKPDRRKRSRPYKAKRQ
The method, boiled down:
as §1

The target of test [4] is EIF3F (UniProt O00303). The method in brief:
as §1

Test [5] addresses EIF3H (UniProt O15372). The method, boiled down: as §1
Test [6] has as its target T3, FAM105A (UniProt Q9NUU6).
T3 sequence (whole entry): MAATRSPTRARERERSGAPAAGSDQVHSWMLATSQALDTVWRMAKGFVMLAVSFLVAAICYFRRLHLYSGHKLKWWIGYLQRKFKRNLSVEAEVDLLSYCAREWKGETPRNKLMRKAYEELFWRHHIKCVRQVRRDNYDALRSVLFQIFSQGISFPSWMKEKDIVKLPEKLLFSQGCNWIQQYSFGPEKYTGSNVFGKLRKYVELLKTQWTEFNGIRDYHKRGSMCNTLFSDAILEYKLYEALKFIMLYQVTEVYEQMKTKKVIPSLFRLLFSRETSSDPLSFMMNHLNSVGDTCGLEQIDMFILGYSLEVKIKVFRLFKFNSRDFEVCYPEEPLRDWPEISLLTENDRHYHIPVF
The method in brief:
as §1

For test [7], the target named is OTUB1 (UniProt Q96FW1). The method, boiled down: as §1
Chain of OTUB1 (Q96FW1 whole entry): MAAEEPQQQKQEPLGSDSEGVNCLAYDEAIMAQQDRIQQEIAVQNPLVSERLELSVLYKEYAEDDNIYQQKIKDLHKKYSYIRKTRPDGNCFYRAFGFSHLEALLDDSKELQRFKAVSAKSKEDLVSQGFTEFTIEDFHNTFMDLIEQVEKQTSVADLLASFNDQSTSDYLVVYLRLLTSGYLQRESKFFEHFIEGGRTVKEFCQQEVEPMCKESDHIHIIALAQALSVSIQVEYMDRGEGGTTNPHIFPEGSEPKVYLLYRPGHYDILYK
For test [8], the target named is T4, OTUD4 (UniProt Q01804).
T4 sequence (whole entry): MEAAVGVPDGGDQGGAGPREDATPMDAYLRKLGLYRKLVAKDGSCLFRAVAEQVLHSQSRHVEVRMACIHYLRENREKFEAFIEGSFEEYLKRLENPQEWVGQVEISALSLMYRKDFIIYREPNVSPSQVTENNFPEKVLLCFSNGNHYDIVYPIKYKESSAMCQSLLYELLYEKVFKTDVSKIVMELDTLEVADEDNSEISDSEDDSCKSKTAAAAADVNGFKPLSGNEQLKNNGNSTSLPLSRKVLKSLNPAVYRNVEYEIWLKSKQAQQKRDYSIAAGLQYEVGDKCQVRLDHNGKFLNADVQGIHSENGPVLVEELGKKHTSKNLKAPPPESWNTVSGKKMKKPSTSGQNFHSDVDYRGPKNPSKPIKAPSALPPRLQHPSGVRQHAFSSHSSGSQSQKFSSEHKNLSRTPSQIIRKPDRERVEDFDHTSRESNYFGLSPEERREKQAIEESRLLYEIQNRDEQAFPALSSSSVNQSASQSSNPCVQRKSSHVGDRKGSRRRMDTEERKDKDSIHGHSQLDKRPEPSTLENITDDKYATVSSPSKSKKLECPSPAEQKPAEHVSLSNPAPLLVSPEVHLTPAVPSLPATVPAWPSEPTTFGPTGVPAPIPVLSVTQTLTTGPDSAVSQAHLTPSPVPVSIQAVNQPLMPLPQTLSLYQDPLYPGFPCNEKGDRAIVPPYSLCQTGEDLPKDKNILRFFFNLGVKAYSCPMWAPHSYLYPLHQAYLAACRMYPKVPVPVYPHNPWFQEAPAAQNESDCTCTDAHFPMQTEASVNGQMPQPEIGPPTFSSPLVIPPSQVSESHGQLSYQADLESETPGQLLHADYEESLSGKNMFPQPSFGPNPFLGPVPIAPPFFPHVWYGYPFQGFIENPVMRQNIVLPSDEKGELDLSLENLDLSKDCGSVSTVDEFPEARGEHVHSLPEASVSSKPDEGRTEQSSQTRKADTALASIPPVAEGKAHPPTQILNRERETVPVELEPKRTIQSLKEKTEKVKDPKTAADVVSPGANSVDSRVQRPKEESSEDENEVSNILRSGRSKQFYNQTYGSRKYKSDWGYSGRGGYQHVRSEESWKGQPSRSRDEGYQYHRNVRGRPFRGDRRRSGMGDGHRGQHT
The method in brief: as §1

Test [9] deals with T5, OTUD5 (UniProt Q96G74).
T5 sequence (whole entry): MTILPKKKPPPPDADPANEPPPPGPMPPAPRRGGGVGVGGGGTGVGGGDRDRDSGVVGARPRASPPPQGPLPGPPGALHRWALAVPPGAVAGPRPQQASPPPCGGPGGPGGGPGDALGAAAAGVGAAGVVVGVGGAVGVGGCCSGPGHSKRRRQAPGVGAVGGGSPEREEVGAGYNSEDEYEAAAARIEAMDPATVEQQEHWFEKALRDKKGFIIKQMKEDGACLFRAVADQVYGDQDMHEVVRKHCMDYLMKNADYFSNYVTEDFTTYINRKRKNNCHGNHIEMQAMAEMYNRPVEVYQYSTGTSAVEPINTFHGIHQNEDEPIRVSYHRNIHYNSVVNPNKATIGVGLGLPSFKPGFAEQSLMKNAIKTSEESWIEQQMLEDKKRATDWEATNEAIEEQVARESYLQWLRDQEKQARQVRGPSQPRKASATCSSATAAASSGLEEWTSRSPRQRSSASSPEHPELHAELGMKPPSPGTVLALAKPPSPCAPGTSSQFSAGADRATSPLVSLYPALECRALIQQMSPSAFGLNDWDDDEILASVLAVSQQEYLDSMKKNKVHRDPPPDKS
The method in brief:
as §1

Unmarked numbers belong to inactive results.

These results are taken from the supplement of paper PMC11732987, “Enantioselective OTUD7B fragment discovery through chemoproteomics screening and high-throughput optimisation” (Communications Chemistry, 2025).

Chain of ATXN3 (P54252 whole entry): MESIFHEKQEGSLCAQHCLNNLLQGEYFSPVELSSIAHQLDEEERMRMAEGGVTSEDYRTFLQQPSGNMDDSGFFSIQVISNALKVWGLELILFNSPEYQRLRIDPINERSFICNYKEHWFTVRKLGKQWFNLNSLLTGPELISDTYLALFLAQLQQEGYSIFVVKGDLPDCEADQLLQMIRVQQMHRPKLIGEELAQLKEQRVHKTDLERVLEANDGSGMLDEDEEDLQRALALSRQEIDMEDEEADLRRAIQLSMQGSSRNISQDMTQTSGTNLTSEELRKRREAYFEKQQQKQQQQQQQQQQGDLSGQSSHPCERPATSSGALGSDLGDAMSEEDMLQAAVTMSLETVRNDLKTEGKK
Chain of EIF3H (O15372 whole entry): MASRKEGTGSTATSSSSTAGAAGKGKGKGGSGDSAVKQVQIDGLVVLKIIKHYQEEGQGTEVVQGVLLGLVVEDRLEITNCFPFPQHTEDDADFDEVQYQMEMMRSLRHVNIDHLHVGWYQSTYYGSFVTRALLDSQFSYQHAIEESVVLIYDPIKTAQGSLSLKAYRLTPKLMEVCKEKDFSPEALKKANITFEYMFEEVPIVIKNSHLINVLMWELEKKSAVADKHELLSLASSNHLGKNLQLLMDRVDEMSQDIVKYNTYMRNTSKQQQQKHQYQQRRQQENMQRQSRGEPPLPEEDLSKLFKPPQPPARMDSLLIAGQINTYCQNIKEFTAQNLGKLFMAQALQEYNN
Chain of EIF3F (O00303 whole entry): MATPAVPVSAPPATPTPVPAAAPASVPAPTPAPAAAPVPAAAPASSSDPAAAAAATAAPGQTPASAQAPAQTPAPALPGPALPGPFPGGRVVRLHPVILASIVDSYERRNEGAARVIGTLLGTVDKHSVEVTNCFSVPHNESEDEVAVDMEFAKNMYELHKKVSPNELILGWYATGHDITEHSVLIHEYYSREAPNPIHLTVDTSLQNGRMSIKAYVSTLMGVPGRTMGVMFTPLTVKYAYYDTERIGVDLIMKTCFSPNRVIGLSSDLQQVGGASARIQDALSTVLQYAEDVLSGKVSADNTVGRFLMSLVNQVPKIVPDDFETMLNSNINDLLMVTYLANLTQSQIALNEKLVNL

As for `O=C(CCl)N1CCC(S(=O)(=O)c2ccc(F)cc2)CC1`, the “log2 ratio of Biotin-Ahx-Ub-VS probe labelling” value (shortened to “log2 ratio”) is -0.536 in test [1]; -0.72 in [2]; -1.46 (active) in test [3]; -0.133 in test [4]; 0.256 in [5]; -0.39 in test [6]. Moreover, the results for the “log2 ratio” value in test [7], in test [8] and in test [9] were 0.147, -0.273 and -0.457, respectively.

On to `Cc1cc(C2CCCN2C(=O)CCl)nn1C.Cl` (stereo not drawn), for which the “log2 ratio” value in test [1] was 0.0249; in test [2], -0.374; in [3], -0.0558; in [4], -0.11; in test [5], -0.0784; in test [6], 0.201. Also, the “log2 ratio” value in test [7] was -0.0124; in [8], -0.0857; in [9], -0.157.
